Assay outcomes as filed in PubChem BioAssay.
Rows were chosen to be rich in hits. Some 7.3% of all compounds tested hit in one or more screens of this group.
SMN2 splice up = qHTS Assay for Enhancers of SMN2 Splice Variant Expression; AID 1458, 2008; actives 2.8% (n = 210,000); Potency, µM (doses to about 46.1 µM), hits mostly activators; HEK293 SMN2-luciferase splicing reporter, luminescence, 30-36 h; also: nearly all actives have a fitted effect of over 55% in size
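HEK293 cells carry an SMN2 […]–luciferase reporter in which exon 7 inclusion puts luciferase in frame. Cells were plated 10-12 h before compound addition, then incubated 30-36 h at 37C. ONE-Glo luminescence was read; sodium butyrate at 4.5 mM final served as control.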
uPA generation = qHTS for Inhibitors of Cell Surface uPA Generation | cell surface uPA generation assay, qHTS | Potency, µM (top dose mostly 38.3 µM), most hits filed as inhibitors | actives 0.31% (n = 330,000) | AID 540303, 2011; active = well fitted inhibition curve with a large enough effect; inconclusive = small, poorly fitted or top-dose-only effect; inactive = no such curve, though single readings can be large or run the other way; tested in mouse RAW 264.7 cells; also: nearly all actives have a fitted effect of over 55% in size
FLuc modulator = qHTS profiling assay for firefly luciferase inhibitor/activator using purifed enzyme and Km concentrations of substrates (counterscreen for miR-21 project); AID 588342, 2011; actives 6.9% (n = 360,000); Luciferin 4-monooxygenase (Photinus pyralis), P08659; purified FLuc, Km substrates, luminescence inhibition; Potency, µM (highest dose often 57.5 µM), actives largely listed as inhibitors; also: nearly all actives have a fitted effect of over 55% in size
Target sequence (P08659 whole entry, looked up): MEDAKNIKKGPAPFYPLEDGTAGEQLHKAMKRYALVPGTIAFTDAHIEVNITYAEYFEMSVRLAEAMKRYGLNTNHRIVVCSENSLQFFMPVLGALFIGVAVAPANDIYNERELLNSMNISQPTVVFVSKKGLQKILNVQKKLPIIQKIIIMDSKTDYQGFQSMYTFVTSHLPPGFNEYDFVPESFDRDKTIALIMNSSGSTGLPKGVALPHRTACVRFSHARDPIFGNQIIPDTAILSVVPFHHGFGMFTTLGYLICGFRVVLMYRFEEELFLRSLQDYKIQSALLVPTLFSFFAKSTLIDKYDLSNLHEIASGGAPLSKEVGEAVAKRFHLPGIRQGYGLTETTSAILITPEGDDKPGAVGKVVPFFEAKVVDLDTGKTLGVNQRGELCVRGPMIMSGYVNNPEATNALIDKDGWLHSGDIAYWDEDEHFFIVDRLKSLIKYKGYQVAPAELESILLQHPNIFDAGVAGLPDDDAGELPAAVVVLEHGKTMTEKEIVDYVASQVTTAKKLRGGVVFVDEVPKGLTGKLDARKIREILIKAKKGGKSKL
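Purified P. pyralis luciferase (10nM final) with 10uM D-luciferin and 10uM ATP (Km levels) in 50mM Tris acetate pH 7.5, 10mM Mg acetate, 0.01% Tween-20, 0.05% BSA; qHTS 6-point titration, ~60 µM downward; luminescence read.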
NPC1 promoter act = qHTS Assay for NPC1 Promoter Activators | actives 2.4% (n = 320,000) | Potency, µM (series often up to 9.22 µM), most hits filed as activators | Huh7 NPC1 promoter luciferase reporter, 24 h; also: nearly all actives have a fitted effect of over 60% in size
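Readout is luciferase luminescence, reflecting NPC1 promoter activation in stably transfected Huh7 cells after 24 h compound exposure at 37 °C in reduced-serum medium with 10% FBS.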
ELG1 genotox = qHTS screen for small molecules that induce genotoxicity in human embryonic kidney (HEK293T) cells expressing luciferase-tagged ELG1; HEK293T ELG1-luciferase reporter, luminescence, 16 h; Potency, µM (doses to about 46 µM), hits mostly activators; actives 1.3% (n = 330,000); also: nearly all actives have a fitted effect of over 60% in size
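Step 1: seed 2,000 HEK293T ELG1-luciferase cells per well. Step 2: add compound or DMSO, incubate 16 hr at 37 °C. Step 3: ONE-Glo, 30 min at room temperature, read luminescence.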
Rab9 promoter act = qHTS Assay for Rab9 Promoter Activators; actives 2.8% (n = 320,000); Huh7 Rab9 promoter-luciferase reporter, luminescence, 24 h; Potency, µM (titrated, usually from 9.22 µM), hits mostly activators; also: nearly all actives have a fitted effect of over 60% in size
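Quantitative HTS format; Huh7 Rab9-luciferase reporter cells (1500/well) receive compound 2 h post-plating, incubate 24 h at 37 °C, then get luciferase reagent for 10 min before luminescence reading.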
Numbers stand for hits; - = inactive; ? = inconclusive; . = not tested or not shown; [ ] = another dose, or the depositor's remark. Unless noted, calls follow the shape of the dose curve; as a rule, active = well fitted curve in the direction sought with a large enough effect; inconclusive = small, poorly fitted or top-dose-only effect, or another doubt; inactive = no such curve, though single readings can be large; an effect the other way counts as inactive or inconclusive.

SMILES	SMN2 splice up	uPA generation	FLuc modulator	NPC1 promoter act	ELG1 genotox	Rab9 promoter act
CCn1cc(C(=O)N2CCN(c3ccc(C)cc3)C(C)C2)c(=O)c2cc(S(=O)(=O)N3CCCC3)ccc21 (configuration not stated)	-	.	-	.	.	.
Cn1c(=O)oc2cc(S(=O)(=O)NC(Cc3ccccc3)C(=O)NCc3ccccc3Cl)ccc21 (configuration not stated)	-	.	-	.	.	.
CC[n+]1c(/C=C/c2ccc(OC)c(OC)c2)ccc2ccccc21	.	-	3.4µM	-	10µM	-
COc1ccc(O)c(-c2cc(-c3ccccc3Cl)[nH]n2)c1	.	-	11µM	-	?	-
COc1ccc2c(c1)C(=O)[C@H](OC(=O)N[C@H](C)C1CCCCC1)[C@@H](c1ccc(OC)c(Br)c1)O2	-	.	.	.	.	.
COc1cc2cnc(-c3ccccc3)c(-c3cc(OC)c(OC)c(OC)c3)c2cc1OC	.	?	-	-	-	-
C=CCOC(=O)c1c(C)nc2cc3c(cc2c1C)OCO3	?	-	17µM	-	-	-
S=C(N=Nc1ccccc1)NNc1ccccc1	?	-	19µM	-	-	-
Cc1cccc(-c2noc(-c3cc4ccccc4oc3=O)n2)c1	?	-	1.3µM	3.2µM	?	2.8µM
CCOc1ccccc1NC(=O)CSc1nccn1-c1cccc(C)c1	.	.	-	.	.	.
COc1cc(OC)c2c(=O)cc(-c3ccccc3)oc2c1	.	?	5.4µM	?	23µM	?
Cc1ccc(NC(=S)N2CCCCCC2)cc1	.	-	8.5µM	?	?	?
O=C(COc1ccccc1Cl)Nc1ccc(Cl)cn1	11µM	-	0.95µM	2.2µM	3.2µM	1.4µM
N/N=C1/CC(=O)NC(=O)N1	-[9.22 µM]	.	.	.	.	.
Cc1nnc(SCC(=O)Nc2cccnc2Cl)s1	.	-	-	-	-	-
CCn1c(C)nc2cc(C(=O)NNC(=S)Nc3ccc(OC)cc3)ccc21	-	-	?	-	-	-
NC(=O)NC(=O)[C@H]1CCCC[C@@H]1C(=O)O	-[9.22 µM]	.	.	.	.	.
Cc1cc(C)cc(NC(=O)Cn2cc(C(=O)C3CCCCC3)c3ccccc32)c1	-	.	-	.	.	.
Cc1ccc2oc(-c3cccc(NC(=S)NC(=O)c4cccs4)c3)nc2c1	-[1.84 µM]	-	10.7µM	-	?	-
CCOc1ccc(N2C(=O)/C(=C/c3ccccc3)N=C2SC)cc1	-	-	-	3.55µM	?	?
N#C/C(=C\c1ccc([N+](=O)[O-])cc1)c1ccccn1	.	.	?	1.6µM	?	?
O=C(O)CSc1cc(C(=O)c2ccccc2O)cn2c(=O)c3c4c(sc3nc12)CCCC4	.	-	4.3µM	-	-	-
O=c1c2ccccc2c(/C=N/c2nnc(Cc3ccccc3)s2)c(O)n1-c1ccc(Cl)cn1	-	-	1.9µM	-	-	-
COc1cccc(C(=O)COc2ccc(NC(=O)c3ccccc3)cc2)c1	.	-	3.4µM	-	-	-
FC(F)(F)C1=Nc2cccc3cccc(c23)N1	.	-	?	-	-	-
SMILES	SMN2 splice up	uPA generation	FLuc modulator	NPC1 promoter act	ELG1 genotox	Rab9 promoter act
CCc1nc2cc3sc(CC)nc3cc2s1	.	-	8.5µM	3.5µM	9.2µM	2µM
COc1cc2nc(Nc3ccc(C)c(Cl)c3)nc(N)c2cc1OC	.	-	21µM	-	-	-
COc1ccc(/C=C2/C(=O)N(c3ccccc3)N=C2C)cc1	.	-	.	.	.	.
CCn1cc(Br)c(C(=O)Nc2cccc(SC)c2)n1	35µM	-	24µM	-	?	?
CN1C(=O)/C(=N/OC(=O)c2ccccc2)c2ccccc21	-	-	7.57µM	-	-	-
Cc1cccc(-c2noc(CSc3nc(-c4ccc(F)cc4)cc(=O)[nH]3)n2)c1	.	.	-	.	.	.
CCC(=O)Nc1nc(-c2ccc3c(c2)OCCO3)cs1	2.5µM	?	6µM	0.5µM	2.1µM	3.2µM
C/C(=N\Nc1ccc(Cl)c(C(=O)O)c1)c1ccc2c(c1)OCO2	15.8µM	-	15.1µM	2.24µM	?	1.58µM
Cc1ccccc1Nc1c(-c2ccc(N3CCOCC3)cc2)nc2ccccn12	11µM	.	0.24µM	.	.	.
C[C@H](CCC(=O)NCC(=O)O)C1CC[C@H]2[C@H]3C(C[C@H](O)[C@]12C)[C@@]1(C)CC[C@@H](O)C[C@H]1C[C@H]3O (some centres not stated)	-	.	.	.	.	.
S=C1NC2(CCS1)Oc1ccccc1C1CC(c3ccccc3)=NN12 (configuration not stated)	.	.	26.9µM	-	-	-
O=C1c2ccccc2C(=O)C1(O)O	-	.	-	-	-	-
COc1cccc(N2CCN(C(=O)c3ccc4nc(N5CCC(C)CC5)sc4c3)CC2)c1	-	.	9.5µM	?	?	?
O=C(c1cnccn1)N1CCC[C@@]2(CCN(Cc3ccccc3)C2)C1	-	.	.	.	.	.
COc1cccc(NC(=O)c2oc3ccccc3c2NC(=O)C23CC4CC(CC(C4)C2)C3)c1	-	.	-	.	.	.
